Some test systems named below: T-47D breast; MDA-MB-435 melanoma; SW-620 colon; MCF7 breast; HCT-116 colon; HCC-2998 colon; KM12 colon.
What all share (experiment): NCI-60 one-dose screen, 48 h (100 = growth as untreated, 0 = no growth, -100 = all killed)
Holding throughout (conditions): 10 µM unless noted

Compounds without any hit were thinned out: in the full panel of roughly 83,000, 20% have a hit.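 Growth was measured after 48 h exposure to one concentration of compound in 96-well plates. Values under 10 count as active.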 Unmarked numbers belong to inactive results. The source made the active and inactive calls.

In the case of `Nc1ncc(-c2ccc3ncnc(Nc4cccc(Cl)c4)c3c2)cn1`, the growth in the assay on T-47D breast is -20.1% (active); in the assay on MDA-MB-435 melanoma it was 55.6%; with SW-620 colon, 91.4%; in the assay on MCF7 breast, 24.2%; with HCT-116 colon, 66.4%; in the assay with HCC-2998 colon, 60.5%. Besides, the growth with KM12 colon is 67.5%.

Turning to `COc1ccc(C(=O)N2c3ccccc3Sc3ccccc32)c(OC)c1`, the growth in the assay on T-47D breast was 41.5%; in the assay on MDA-MB-435 melanoma, -43% (active); with SW-620 colon it was 24.8%; in the assay with MCF7 breast, 19.9%; with HCT-116 colon, 9.42% (active); with HCC-2998 colon, 12.8%. Moreover, in the assay with KM12 colon, the growth was 14.3%.

On to `N=C(N)c1ccc(-c2ccc(-c3ccc(Cl)cc3Cl)s2)cc1`, for which the growth with T-47D breast was 47.2%; with MDA-MB-435 melanoma, -2.28% (active); with SW-620 colon, -52.1% (active); in the assay on HCT-116 colon, -60.1% (active); in the assay with HCC-2998 colon, -65.9% (active); in the assay with KM12 colon, -87.3% (active).

Take `CCC(=C(c1ccc(OCCN2CCCCC2)cc1)c1ccc(OCCN2CCCCC2)cc1)c1ccc(Cl)cc1`: the growth in the assay with T-47D breast is -68.3% (active); with MDA-MB-435 melanoma, -96.2% (active); with SW-620 colon it was -84.1% (active); in the assay with MCF7 breast it was -79.9% (active); with HCT-116 colon, -91.1% (active); in the assay on HCC-2998 colon it was -87% (active).

Turning to `C=C(C)[C@@H]1CC[C@]2(CO)CC[C@]3(C)[C@H](CC[C@@H]4[C@@]5(C)CC[C@H](NCO)C(C)(C)[C@@H]5CC[C@]43C)[C@@H]12`, the growth is -42.9% (active) in the assay on T-47D breast; -79.7% (active) in the assay with SW-620 colon; -62.8% (active) in the assay on MCF7 breast; -62.1% (active) with HCT-116 colon; -77.5% (active) in the assay on KM12 colon.

Take `CCCC/C=C/[C@@H]1C[C@H]1CCO`: the growth in the assay on T-47D breast is 95.9%; in the assay with MDA-MB-435 melanoma, 102%; in the assay with SW-620 colon it was 102%; in the assay on MCF7 breast, 87.5%; with HCT-116 colon, 90.6%; in the assay with KM12 colon, 103%.

On to `CCOC(=O)c1cc(C(=O)c2cc(OC)c(OC)c(OC)c2)n2ncccc12`, for which the growth is 58.5% in the assay on T-47D breast; -57.2% (active) in the assay with MDA-MB-435 melanoma; 33.6% with SW-620 colon; 19.7% in the assay on MCF7 breast; 11.8% in the assay with HCT-116 colon; 28.3% with HCC-2998 colon. Besides, the growth with KM12 colon is 20.8%.

In the case of `Cc1nc2sc(C(=O)Nc3cccc(Br)c3)c(N)c2cc1C(O)c1ccccc1` (configuration not stated), the growth was 43.2% with T-47D breast, 31% in the assay with SW-620 colon, 21.9% in the assay with MCF7 breast and 16.2% with HCT-116 colon.

As to `O=C1/C(=C/c2ccc([N+](=O)[O-])cc2)COc2ccc(O)cc21`, the growth was 79.4% with T-47D breast; 82.4% in the assay with MDA-MB-435 melanoma; -11.7% (active) with SW-620 colon; 5.28% (active) in the assay on MCF7 breast; -5.5% (active) in the assay with HCT-116 colon; 98.5% in the assay on HCC-2998 colon. Moreover, the growth in the assay with KM12 colon is 48%.

As to `Nc1cc(C(=O)NC[C@H]2CN(c3ccc(N4CCC(C(=O)O)CC4)cc3)C(=O)O2)ccc1Cl`, the growth with T-47D breast was 98.3%; in the assay on MDA-MB-435 melanoma it was 108%; in the assay on SW-620 colon, 97.7%; in the assay on MCF7 breast, 95.3%; in the assay on HCT-116 colon it was 105%; in the assay on HCC-2998 colon, 107%. Further, the growth with KM12 colon was 100%.

`CC(C)C1=NOC(=O)C1=Cc1cn(-c2ccccc2)nc1-c1ccc(F)cc1`: the growth in the assay with T-47D breast was 76.9%; in the assay with MDA-MB-435 melanoma, 77.4%; in the assay on SW-620 colon, 61.2%; with MCF7 breast it was 50.8%; in the assay on HCT-116 colon, 32.4%; in the assay with HCC-2998 colon it was 79.8%. Also, the growth with KM12 colon was 69.7%.

Regarding `C=C1C(=O)O[C@H]2[C@H]1CC/C(COC(=O)c1cc3ccccc3s1)=C\CC[C@@]1(C)O[C@@H]21`, the growth with T-47D breast was -50.2% (active); in the assay with MDA-MB-435 melanoma it was -71% (active); with SW-620 colon it was -67.4% (active); with MCF7 breast, -41.9% (active); in the assay on HCT-116 colon, -83.8% (active); in the assay with HCC-2998 colon it was -76.6% (active). For the same compound, in the assay with KM12 colon, the growth was -59.7% (active).

For `CC/C(=C(/c1ccc(Cl)cc1)c1ccc(OCCN2CCCCC2)cc1)c1ccc(OC)cc1`, the growth with T-47D breast is 32.3%; with MDA-MB-435 melanoma, 65.6%; in the assay on SW-620 colon it was 39.1%; with MCF7 breast, 15.3%; in the assay on HCT-116 colon, 46.9%; with HCC-2998 colon, 71%. The growth in the assay on KM12 colon was 39.1%.

Regarding `O=C1c2c(c3c4ccccc4[nH]c3c3ccc4ccccc4c23)C(=O)N1CCN1CCOCC1`, the growth in the assay on T-47D breast is 18.6%; in the assay on MDA-MB-435 melanoma, 58.6%; in the assay with SW-620 colon it was 36.1%; in the assay with MCF7 breast, 16.4%; with HCT-116 colon, 23.4%; in the assay on HCC-2998 colon, 80%. Further, the growth with KM12 colon was 36.4%.

As for `CCCCCCCC[C@@H]1N[C@@H](C(=O)OC)Cc2c1[nH]c1ccccc21`, the growth in the assay with T-47D breast was 92.7%; in the assay with MDA-MB-435 melanoma it was 99.8%; in the assay on SW-620 colon it was 94.6%; in the assay with MCF7 breast it was 92%; with HCT-116 colon it was 95.7%; with HCC-2998 colon it was 107%. Also, in the assay on KM12 colon, the growth is 99.7%.

Take `CCN1C(=S)N(c2ccccc2)C2NC(=S)N(/N=C/C=C/c3ccccc3OC)C21` (configuration not stated): the growth in the assay on T-47D breast was 66.7%; in the assay on MDA-MB-435 melanoma, -31% (active); with SW-620 colon, 18.3%; in the assay with MCF7 breast it was 16.7%; in the assay with HCT-116 colon, 10.5%; with HCC-2998 colon, 17.2%. The growth in the assay with KM12 colon was 7.72% (active).

Regarding `O=C1Nc2ccc(C(=O)O)cc2/C1=N/c1nnc(Sc2ccccc2)s1`, the growth with T-47D breast is 103%; in the assay on MDA-MB-435 melanoma it was 102%; in the assay with SW-620 colon, 103%; with MCF7 breast, 101%; in the assay with HCT-116 colon, 104%; with HCC-2998 colon, 112%. Also, the growth with KM12 colon was 99.9%.

Turning to `Fc1cccc(Oc2ccc(Nc3ncnc4ccc(OCCCN5CCOCC5)cc34)cc2Cl)c1`, the growth was 36% in the assay on T-47D breast; 54.3% in the assay with MDA-MB-435 melanoma; 61.1% in the assay on SW-620 colon; 50.4% in the assay with MCF7 breast; 69.4% in the assay on HCT-116 colon; 57% in the assay with HCC-2998 colon. In the assay on KM12 colon, the growth was 45.9%.

For `CCc1ccc(CCCC(=O)O)cc1`, the growth in the assay on T-47D breast is 98.8%; in the assay on MDA-MB-435 melanoma, 103%; in the assay with SW-620 colon, 108%; with MCF7 breast, 93.6%; with HCT-116 colon, 98.1%; with HCC-2998 colon, 117%. Further, in the assay on KM12 colon, the growth is 106%.

`N#CC1=C(N)Oc2c(sc3c(Br)cccc23)C1c1ccc(Cl)cc1` (configuration not stated): the growth is 26.3% in the assay with T-47D breast; 27.3% in the assay on SW-620 colon; 10% in the assay on MCF7 breast; 13.7% in the assay with HCT-116 colon; 10.9% in the assay on HCC-2998 colon; 26.4% in the assay with KM12 colon.

With `Cc1sc2nc(NCCc3c[nH]c4ccc(Cl)cc34)[nH]c(=O)c2c1C`, the growth was 44.9% in the assay with T-47D breast; 39.7% in the assay with MDA-MB-435 melanoma; 9.09% (active) in the assay with SW-620 colon; 32.2% in the assay on MCF7 breast; 24.5% in the assay on HCT-116 colon; 1.89% (active) in the assay on KM12 colon.

As for `C=CC(=O)N1CCN(c2cccc(Oc3nccc(Nc4nnc(-c5ccc(Br)cc5)s4)n3)c2)CC1`, the growth in the assay with T-47D breast is 63.6%; with SW-620 colon it was 35.2%; with MCF7 breast, 35.9%; in the assay on HCT-116 colon, 58.4%; in the assay with HCC-2998 colon, 89.9%; with KM12 colon, 43.8%.

For `CCNCCNc1cc(-c2ccc(C(F)(F)F)cc2)c(C#N)c2nc3ccccc3n12`, the growth is -59.4% (active) in the assay on T-47D breast; -96.9% (active) in the assay with MDA-MB-435 melanoma; -73.7% (active) in the assay on SW-620 colon; -71.6% (active) in the assay on MCF7 breast; -95.4% (active) with HCT-116 colon; -99.6% (active) with HCC-2998 colon. Also, the growth in the assay on KM12 colon was -85.1% (active).

`O=C(CN1C(=O)S/C(=C\C(Cl)=C\c2ccccc2)C1=O)NCCc1ccc(O)cc1`: the growth was 11.4% in the assay with T-47D breast; 2.68% (active) with MDA-MB-435 melanoma; 4.78% (active) in the assay on SW-620 colon; 20.1% with MCF7 breast; -78.8% (active) with HCT-116 colon; 66.8% with HCC-2998 colon. The growth in the assay with KM12 colon was 5.78% (active).

Values taken from PubChem BioAssay (NCI).
